A selection: hits, their analogues and other compounds. The true share with any hit is near 2.2%.
aSyn yeast inh = rescues yeast growth from alpha-synuclein toxicity | Yeast expressing alpha-synuclein, growth rescue, BacTiter-Glo, 24 h | Potency, µM (doses to about 46.1 µM), without a hit: top-dose growth rescue (activation), hits mostly activators | actives 0.14% (n = 370,000); note: % of control where 0% means no effect; nearly all actives have a fitted effect of over 65% in size
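Readout is rescue of growth in alpha-synuclein-expressing yeast, so inhibitors of toxicity appear as activators. Growth after 24 hr at 30 deg C in galactose medium is quantified by luminescence.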
FUS yeast rescue = FUS proteinopathy suppression in yeast | S. cerevisiae FUS-expressing, growth rescue, OD600, 24 h | Potency, µM (highest dose often 76.6 µM), most hits filed as activators | actives 0.24% (n = 390,000);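 note: plate controls were DMSO vehicle for no effect and reference control for full effect; nearly all actives have a fitted effect of over 55% in size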
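Galactose (2%) drives FUS expression in yeast precultured in raffinose; seeding density OD 0.005. Test compounds incubated 24hr at 30C and 99% humidity before absorbance at 600 nm was measured.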
Mito fusion act = blocks mitochondrial division or promotes mitochondrial fusion | S. cerevisiae fusion-defective mutant growth rescue, CellTiterGlo 48 h | Potency, µM (series often up to 46.1 µM), for inactives: at the top dose growth rescue (activation), most hits filed as activators | actives 0.23% (n = 320,000); note: % of control where 0% means no effect; nearly all actives have a fitted effect of over 45% in size
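Growth-rescue viability read-out: after 48 h at the non-permissive 37C in glycerol/ethanol YPEG, yeast mitochondrial fusion mutants are measured by CellTiterGlo luminescence; compounds (23 nl pinned per well) restoring growth score as division inhibitors or fusion activators.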
TDP-43 yeast inh = TDP-43 toxicity inhibition in yeast; TDP-43 expressing yeast growth rescue, BacTiter-Glo, 24 h; Potency, µM (highest dose often 46.1 µM), without a hit: at the top dose growth rescue (activation), hits mostly activators; actives 1.8% (n = 410,000); AID 652104; note: % of control where 0% means no effect; nearly all actives have a fitted effect of over 50% in size
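In this qHTS, compounds that restore growth of yeast expressing TDP-43 appear as activators. Cells (OD600=0.02, galactose medium, raffinose-pregrown) are incubated with compound 24 hr at 30 deg C and growth is quantified by BacTiter-Glo.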
Abeta yeast res = A-beta toxicity reversal in yeast; yeast expressing A-beta42, growth rescue, OD600, 48 h; response scale: 0% DMSO, 100% iron-clioquinol control; Potency, µM (titrated, usually from 46.1 µM), usual class: activators; actives 0.063% (n = 410,000); AID 1347071; note: nearly all actives have a fitted effect of over 55% in size
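Yeast A-beta toxicity model in growth medium with pinned compounds, 48 h at 30 C; growth read as absorbance at 600 nm. Normalized to FeCl3/clioquinol equimolar mix (positive) and DMSO (negative).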
An asterisk follows results filed as active; i = inactive; ? = inconclusive; . = no result shown; [ ] = dose if it differs, or a comment. Calls come from the whole dose curve; as a rule, active = well fitted curve in the direction sought with a large enough effect; inconclusive = small, poorly fitted or top-dose-only effect, or another doubt; inactive = no such curve, though single readings can be large; an effect the other way counts as inactive or inconclusive. Potency is the fitted concentration of half-maximal effect.

SMILES	aSyn yeast inh	FUS yeast rescue	Mito fusion act	TDP-43 yeast inh	Abeta yeast res
Cc1ccc(S(=O)(=O)Nc2cc(C)cc(CCNC=O)c2C)cc1	2%	.	.	-2%	i
CN(C)c1ccc(/C=C2\C(=O)Nc3ccccc32)cc1	?	.	13µM*	.	.
C=C1C=C(C(F)F)n2ncc(C(=O)NCc3ccccc3OC)c2N1	0%	.	.	.	.
Cc1nn(-c2ccccc2)c2sc(-c3n[nH]c(=S)o3)cc12	-43%	7.1µM*	17%	?	i
O=c1onc(-c2ccc(Cl)cc2)n1Cc1ccc(F)cc1	3%	.	13%	18µM*	i
COC(=O)c1c(-c2cccs2)csc1NC(=O)c1ccc(C(C)C)cc1	.	i	.	10%	i
Nc1nc2cc(Cl)c(Br)cc2o1	3%	.	.	20µM*	i
O=C(COC(=O)c1cc(Cl)ccc1[N+](=O)[O-])Nc1cccc2ccccc12	-2%	.	-1%	20µM*	i
Cc1[nH]n(-c2ccccc2)c(=O)c1/C=N/N1C(=O)c2ccc3c4c(ccc(c24)C1=O)CC3	25µM*	i	-9%	5µM*	8.9µM*
Cc1cc(Cl)ccc1NNC(=O)CCc1ccccc1	10%	i	-2%	13µM*	i
CCOC(=O)c1ccccc1NC(=O)CSc1cn(CC(=O)N2CCCCC2)c2ccccc12	.	i	.	0%	i
CC1(C(=O)NCc2cccs2)CCN1C(=O)Cc1ccc(Cl)cc1Cl (stereo not drawn)	2%	i	.	?	i
Cc1cc(N(C)C)ccc1/C=C/c1ccnc2ccccc12	-15%	.	.	.	.
CC[C@@H]1C(c2ccc(F)cc2)=NN(c2ccc(Br)cc2)[C@H]1C(=O)N1CCOC1=O	23%	i	.	14µM*	i
Cc1ccc(Nc2ncc(C(=O)NCCCN3CCN(C)CC3)c3ccccc23)cc1Cl	-3%	i	-3%	.	i
COc1ccc(-c2ccccc2)cc1NCc1ccccc1C	-15%	i	25%	21%	i
CN(C(=S)NC(=O)C12CC3CC(CC(C3)C1)C2)c1ccc(O)cc1	-5%	i	.	18µM*	i
COC(=O)C1(C)CCCC2(C)c3cc(OC)ccc3C(=O)C(Br)C12 (stereo not drawn)	-4%	?	.	25µM*	i
CC(C)(C)c1ccc(NC(=S)NCc2cccs2)cc1	-9%	i	23%	13µM*	i
CC(C)CC(c1nnnn1Cc1cccs1)N1CCN(c2nc3ccccc3s2)CC1 (stereo not drawn)	27%	i	?	?	i
COCCNC(=O)C1(C)CCCN(Cc2ccc(Cl)c(Cl)c2)C1 (stereo not drawn)	-2%	i	.	12%	i
COc1ccc(OC)c(S(=O)(=O)NCCc2csc(-c3cccc(F)c3)n2)c1	.	?	.	?	i
COc1cc2c(cc1NC(=O)CN(C)Cc1ccc(OC)c(OC)c1)oc1ccccc12	9%	i	14µM*	10%	i
O=C(CSc1ncnc2sccc12)NCc1ccc2c(c1)OCO2	?	i	-1%	16µM*	i
COC(=O)c1c(C)[nH]c(C)c1C(=O)c1ccccc1Cc1ccccc1	-22%	i	2.9µM*	27%	i
SMILES	aSyn yeast inh	FUS yeast rescue	Mito fusion act	TDP-43 yeast inh	Abeta yeast res
COc1ccccc1CNc1nc2cc(-c3ccccc3C)sc2c(=O)n1C	?	i	.	20µM*	i
O=[N+]([O-])c1ccc(/C=C2\C=C(C(O)c3ccc([N+](=O)[O-])cc3)c3ccccc32)cc1 (stereo not drawn)	13%	.	.	.	.
O=C(Nc1ccccc1)OCCCCOC(=O)Nc1ccccc1	0%	i	.	9%	i
Oc1ccc(COC2CCN(Cc3ccccc3)C2)c2cccnc12 (stereo not drawn)	.	.	-6%	.	.
O=C(CSc1nc2ccccc2nc1Cc1ccccc1)NCc1ccccc1Cl	.	i	.	-5%	i
CCc1nn(CC(=O)N2CCN(c3cccc(C(F)(F)F)c3)CC2)c(=O)c2cccn12	.	i	.	-16%	i
O=C(NCCc1csc(-c2cccc(F)c2)n1)c1ccc(Br)o1	.	i	.	32µM*	i
COc1cc(NC(=O)CN2C(=O)C(c3ccc(C)cc3)=NC23CCCCC3)cc(OC)c1	.	i	.	0%	i
O=C(CCc1c[nH]c2ccccc12)OCc1ccc(Br)cc1	3%	i	0%	13µM*	i
Cc1ccc(-n2c(=O)c3c4c(sc3n(Cc3cc(=O)n5cc(Cl)ccc5n3)c2=O)CCC4)cc1C	.	i	.	7%	i
CCN(C(=O)CSc1nc(-c2ccc(C(C)C)cc2)no1)c1ccccc1	.	i	.	25%	i
OC[C@H]1O[C@H](n2cnc3c(N[C@H]4CCC[C@@H]4O)ncnc32)[C@H](O)[C@@H]1O	-9%	.	-30%	.	.
COC(=O)c1ccc(NC(=O)COc2ccccc2C(=O)Nc2ccccc2)cc1	-4%	.	.	.	.
Nc1c(Cl)cc(C2=NCCn3nc4cc(C(F)(F)F)ccc4c32)cc1Cl	5%	?	13µM*	?	i
Cc1ccc(NC(=O)Nc2ccc3nc(N4CCN(C)CC4)cc(C)c3c2)cc1C	.	i	.	14%	i
Cc1ccc(Cn2ccnc2SCC(=O)NCc2ccccc2)cc1	.	i	.	0%	i
Cc1ccc(CCNC(=O)c2c(C)nn(-c3ccc(F)cc3)c2-n2cccc2)cc1	8%	i	.	22µM*	i
O=C(c1cnn(-c2ccc(F)cc2)c1-n1cccc1)N1CCN(c2ccccc2)CC1	7%	i	.	14µM*	i
CCOCC(=O)Nc1nc2ccc(OCC)cc2s1	19%	i	-8%	16%	i
Cc1nn(-c2ccc(Cl)c(Cl)c2Cl)c(=O)c2ccccc12	9%	i	27%	16µM*	i
Cc1cccc(C(=O)OCc2cc(=O)n3nc(C4CC4)sc3n2)c1	.	i	.	-3%	i
Cc1nc2cc(Cl)ccc2n1-c1ccccc1	-2%	i	-15%	13µM*	i
Clc1cccc(Nc2ncnc3ccc(Br)cc23)c1	-36%	?	5%	?	i
Cc1ccc(Cl)cc1-c1cc(C(=O)NCc2ccco2)[nH]n1	4%	i	.	14µM*	i
CC1(C)Cc2c(C#N)c(NCCCO)nc(-c3ccccc3)c2CO1	3%	i	-6%	13µM*	i

Assay outcomes: PubChem BioAssay, National Center for Advancing Translational Sciences (NCATS)
